A short description of experiment [1]: compounds binding Alexa647 anti-His antibody – biochemical, small-molecule microarray, 635 nm fluorescence, artefact control for SMM control protein annotation, primary screen (AID 1128).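 Note: score merges feature fluorescence with signal-to-noise for each printed compound spot.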 The settings on record: higher = more signal.
The test system of experiment [2] is Human papillomavirus type 1a E7 protein (residues 1-88). The experiment in a line: HPV1a E7 small-molecule binders, primary screen, biochemical, small-molecule microarray, residues 1-88, 635 nm (AID 1129). The settings on record: small-molecule microarray binding, fluorescence 635 nm; higher = more signal.
Experiment [3] concerns the target Focal adhesion kinase 1 (Homo sapiens) (UniProt Q05397). The experiment in a line: PTK2 protein binding on printed compound slides – biochemical, small-molecule microarray, 635/667 nm fluorescence, BSA, DTT, primary screen (AID 1130).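 Note: composite of spot emission at 667 nm and signal to noise over triplicate slides.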 The settings on record: 635 nm fluorescence, higher = more signal.
Experiment [4] has as its system Fibrinogen (Alexa647-labelled). As to the kind of experiment: Alexa647-fibrinogen binding to printed small molecules – biochemical, small-molecule microarray, 635/667 nm fluorescence, artefact control for SMM control-protein annotation, profiling panel (AID 1131).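 Note: z-score merges 667 nm fluorescence with per-spot signal-to-noise over triplicate slides.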 The settings on record: fibrinogen-A647 binding fluorescence, higher = more signal.
Experiment [5] concerns the target Follistatin (Homo sapiens) (UniProt P19883). The experiment in a line: FST protein binding to printed compounds – biochemical, small-molecule microarray, 635/667 nm fluorescence, primary screen (AID 1132). The settings on record: 635 nm fluorescence, higher = more signal.
Experiment [6] deals with Fibroblast growth factor 2 (Homo sapiens) (UniProt P09038). The experiment in a line: basic fibroblast growth factor binding to printed compounds – biochemical, small-molecule microarray, 635/667 nm fluorescence, primary screen (AID 1133). The settings on record: FGF2, fluorescence 635/667, higher = more signal.
Experiment [7] is described as follows: JC-1 mitochondrial potential readout, lung cancer cells – cell-based, A549, JC-1 fluorescence, basal, 24 h, 100 nL, profiling panel (AID 1138).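 Note: A549 lung adenocarcinoma cells under basal conditions with no added stimulus; test concentration not given here.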 The settings on record: higher = more signal.
The test system of experiment [8] is Lefty1. As to the kind of experiment: Lefty1 protein binding to printed compounds – biochemical, small-molecule microarray, 635/667 nm fluorescence, primary screen (AID 1139). The settings on record: fluorescence 635/667, higher = more signal.
Experiment [9] concerns wheat germ agglutinin (Triticum aestivum), Alexa647-labelled. The experiment in a line: Alexa647-WGA lectin binding to printed small molecules – biochemical, small-molecule microarray, 635/667 nm fluorescence, artefact control for SMM control-protein annotation, profiling panel (AID 1140).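 Note: score merges 667 nm feature emission with signal to noise over triplicate slides.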 The settings on record: WGA-A647 binding, 635 nm fluorescence, higher = more signal.
The target in experiment [10] is Luciferin 4-monooxygenase (Photinus pyralis) (UniProt P08659). As to the kind of experiment: inhibition of purified Photinus pyralis luciferase – biochemical, luminescence, purified enzyme, 2006 set, primary screen (AID 1141).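 Note: cell-free assay with purified firefly luciferase at 100 ng per well in PBS; test concentration not given here.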 The settings on record: purified firefly luciferase, SteadyGlo luminescence, 30 min; higher = more signal, called active from +8 up or from −8 down.

Calls of active or inactive are those of the source.

Focal adhesion kinase 1 (Homo sapiens), sequence (Q05397 whole entry, looked up): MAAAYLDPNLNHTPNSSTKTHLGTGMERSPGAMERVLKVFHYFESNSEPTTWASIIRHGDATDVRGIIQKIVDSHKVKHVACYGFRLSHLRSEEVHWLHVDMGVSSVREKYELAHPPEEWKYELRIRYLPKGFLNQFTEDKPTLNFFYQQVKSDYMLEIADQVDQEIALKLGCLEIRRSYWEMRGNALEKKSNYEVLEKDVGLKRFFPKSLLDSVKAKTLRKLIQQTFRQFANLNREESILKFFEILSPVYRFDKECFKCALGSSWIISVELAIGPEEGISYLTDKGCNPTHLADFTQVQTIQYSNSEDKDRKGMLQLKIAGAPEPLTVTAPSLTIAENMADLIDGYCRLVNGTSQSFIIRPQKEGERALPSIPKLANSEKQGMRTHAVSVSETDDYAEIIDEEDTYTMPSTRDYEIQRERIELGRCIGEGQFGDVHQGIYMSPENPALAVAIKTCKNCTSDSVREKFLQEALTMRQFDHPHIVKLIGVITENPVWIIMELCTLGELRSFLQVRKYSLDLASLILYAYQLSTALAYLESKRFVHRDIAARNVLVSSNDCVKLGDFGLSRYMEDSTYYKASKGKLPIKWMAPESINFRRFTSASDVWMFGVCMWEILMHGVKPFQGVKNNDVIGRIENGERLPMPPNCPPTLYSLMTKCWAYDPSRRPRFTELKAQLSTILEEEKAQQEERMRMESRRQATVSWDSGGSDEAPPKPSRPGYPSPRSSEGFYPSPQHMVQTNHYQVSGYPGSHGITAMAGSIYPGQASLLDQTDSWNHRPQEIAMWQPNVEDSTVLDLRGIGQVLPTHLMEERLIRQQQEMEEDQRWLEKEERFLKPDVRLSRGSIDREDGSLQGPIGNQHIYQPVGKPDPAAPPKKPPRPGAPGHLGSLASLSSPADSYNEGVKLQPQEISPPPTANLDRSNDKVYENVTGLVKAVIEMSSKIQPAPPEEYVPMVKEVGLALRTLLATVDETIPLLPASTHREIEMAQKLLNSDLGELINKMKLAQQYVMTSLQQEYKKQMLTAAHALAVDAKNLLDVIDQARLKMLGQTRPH
Fibroblast growth factor 2 (Homo sapiens), sequence (P09038 whole entry, looked up): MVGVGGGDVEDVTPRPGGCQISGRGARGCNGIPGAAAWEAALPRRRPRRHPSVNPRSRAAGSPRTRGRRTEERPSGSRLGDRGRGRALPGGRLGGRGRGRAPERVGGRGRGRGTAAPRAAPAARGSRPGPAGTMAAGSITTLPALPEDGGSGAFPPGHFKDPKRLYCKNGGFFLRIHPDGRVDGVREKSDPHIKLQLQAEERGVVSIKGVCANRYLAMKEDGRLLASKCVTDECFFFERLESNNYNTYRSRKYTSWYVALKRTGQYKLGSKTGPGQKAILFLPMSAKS
Follistatin (Homo sapiens), sequence (P19883 whole entry, looked up): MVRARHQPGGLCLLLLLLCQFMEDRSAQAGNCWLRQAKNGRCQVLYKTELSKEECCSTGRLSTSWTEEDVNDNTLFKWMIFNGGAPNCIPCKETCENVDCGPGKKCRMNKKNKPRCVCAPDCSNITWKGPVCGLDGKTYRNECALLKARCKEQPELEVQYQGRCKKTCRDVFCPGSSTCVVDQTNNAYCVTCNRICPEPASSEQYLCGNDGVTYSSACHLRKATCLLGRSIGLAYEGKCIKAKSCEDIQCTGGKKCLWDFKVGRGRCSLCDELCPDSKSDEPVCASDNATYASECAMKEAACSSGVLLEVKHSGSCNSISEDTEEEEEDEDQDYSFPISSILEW
Luciferin 4-monooxygenase (Photinus pyralis), sequence (P08659 whole entry, looked up): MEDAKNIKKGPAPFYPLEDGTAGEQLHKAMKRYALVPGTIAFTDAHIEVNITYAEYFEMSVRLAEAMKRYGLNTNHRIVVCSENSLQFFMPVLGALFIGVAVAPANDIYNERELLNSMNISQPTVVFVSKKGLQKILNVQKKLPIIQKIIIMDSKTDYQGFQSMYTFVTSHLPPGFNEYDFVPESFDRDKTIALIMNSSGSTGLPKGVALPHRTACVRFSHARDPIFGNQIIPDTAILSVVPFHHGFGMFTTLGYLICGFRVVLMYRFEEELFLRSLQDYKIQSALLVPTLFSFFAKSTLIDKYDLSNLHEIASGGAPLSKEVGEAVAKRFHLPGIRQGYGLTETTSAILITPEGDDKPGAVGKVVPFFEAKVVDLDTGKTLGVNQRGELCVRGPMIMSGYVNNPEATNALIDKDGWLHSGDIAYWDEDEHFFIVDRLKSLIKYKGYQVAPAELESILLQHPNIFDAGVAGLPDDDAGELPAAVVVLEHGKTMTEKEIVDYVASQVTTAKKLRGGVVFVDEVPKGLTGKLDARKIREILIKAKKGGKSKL

For `CCCNC(=O)OC[C@H]1O[C@H](CCON=C[C@@H](NS(=O)(=O)c2ccc(C)cc2)[C@H](C)C=CCC(=O)OC)C=C[C@@H]1Oc1ccc(OC)cc1`, the composite z-score in [1] was -0.114; in [2], 0.136; in experiment [3], 0.459; in [4], 0.0865; in experiment [5] it was -0.0546; in experiment [6] it was -0.102. The composite z-score in [8] came out at 0.0275; in experiment [9], 0.391. Also, the values for the z-score in [7] and in [10] were 0.188 and -0.21 (inactive), respectively.
As to `C#CCCCON=C1C[C@@H](O)[C@@H](O)[C@@H]2[C@@H]3C(=O)N(C[C@@H]4CCCO4)C(=O)[C@@H]3CC[C@@H]12`, the composite z-score in experiment [1] was 0.265; in [2], 0.439; in experiment [3], -0.14; in experiment [4], 0.527; in experiment [5], 0.378; in [6] it was 0.222. For the same compound, the composite z-score in [8] turned out to be 0.554; in experiment [9] it was 0.553. Moreover, the z-score in [7] was 0.441; in [10], -0.106 (inactive).
Regarding `C=CC[C@@H]1C=C[C@H](ON=CC[C@@H]2C=C[C@H](OC(C)=O)[C@@H](COC(C)=O)O2)[C@@H](CO)O1`, the composite z-score in [1] is 1.37; in experiment [2], 0.915; in [3] it was -0.0825; in [4], 0.991; in [5] it was 0.538; in [6], 0.945. For the same compound, the composite z-score stood at 0.918 in experiment [8] and 0.566 in experiment [9]. Also, the values for the z-score in experiment [7] and in [10] were -0.0536 and 0.328 (inactive), respectively.
In the case of `O=C1[C@H]2[C@H]3[C@H](O)[C@H](O)CC(=NOC[C@@H](O)COCc4ccco4)[C@@H]3CC[C@H]2C(=O)N1Cc1ccccc1`, the composite z-score was 0.381 in [1]; 1.26 in experiment [2]; 0.728 in [3]; -0.956 in experiment [4]; 1.37 in experiment [5]; 0.962 in experiment [6]. The values for the composite z-score in experiment [8] and in experiment [9] were 0.941 and 0.265, respectively. The z-score in experiment [7] was 0.0705; in experiment [10] it was 1.2 (inactive).
Regarding `CCOC(=O)[C@H](CC(C)C)NC(=O)CCC1CC(OC(=O)NCCc2ccc(F)cc2)CC2(CCCC(COC(=O)NCCCN3CCCC3=O)O2)O1` (stereo not given in full), the composite z-score in experiment [1] is 0.969; in experiment [2] it was 0.635; in experiment [3], 0.0501; in experiment [4], 0.958; in experiment [5] it was 1.25; in [6], 0.304. For the same compound, the composite z-score amounted to 0.766 in experiment [8] and 0.205 in experiment [9]. Also, the values for the z-score in experiment [7] and in [10] were -0.114 and 0.564 (inactive), respectively.
On to `CC(=O)OC[C@H]1O[C@H](C#CCCc2ccccc2)C=C[C@@H]1OC(C)=O`, for which the composite z-score in experiment [1] is 0.538; in experiment [2], -0.417; in experiment [3], -0.34; in experiment [4] it was 0.884; in experiment [5] it was 0.518; in experiment [6], 0.461. In addition, the figures for the composite z-score in experiment [8] and in [9] were 1.22 and -0.225, respectively. Moreover, the z-score in [7] was 0.0303; in [10], -0.97 (inactive).
For the compound `CO[C@H]1COC(=O)[C@H](C)COC(=O)[C@@H](OCc2ccccc2)C=C[C@@H]1C`, the composite z-score is -0.49 in [1]; -1.09 in experiment [2]; -0.317 in experiment [3]; -0.534 in experiment [4]; 0.139 in experiment [5]; 0.496 in [6]. For the same compound, the composite z-score in experiment [8] was 0.613; in experiment [9] it was -0.49. The z-score in [7] is 0.877; in experiment [10], -1.56 (inactive).
As to `C=CC[C@@H]1C=C[C@H](ON=C(C)CCN2CCCCc3nc(C)c(C)cc32)[C@@H](CO)O1`, the composite z-score in [1] is -0.833; in experiment [2], -0.0192; in [3], 0.499; in experiment [4], 0.635; in [5] it was 1.39; in experiment [6], 1.36. For the same compound, the composite z-score in experiment [8] amounted to 1.56; in [9], 0.607. Besides, the z-score in [7] is 0.143; in experiment [10], 1.38 (inactive).
On to `CC#CCOCCC=C1c2ccccc2[C@@H](OC)[C@@H]1C`, for which the composite z-score in [1] was 1.79; in experiment [2], -0.0931; in [3], -0.0029; in experiment [4], 0.329; in experiment [5], 0.331; in experiment [6], 0.412. Moreover, the composite z-score in experiment [8] came to 1.24; in experiment [9], 0.725. Moreover, the z-score is -0.198 in [7] and -0.693 (inactive) in experiment [10].
For the compound `COC(=O)CC=C[C@@H](C)[C@@H](C=NOC[C@@H](O)COCc1ccco1)NS(=O)(=O)c1ccc(C)cc1`, the composite z-score was 0.13 in experiment [1]; -1.94 in experiment [2]; -0.432 in experiment [3]; -1.03 in [4]; 1.29 in experiment [5]; 0.542 in experiment [6]. Also, the composite z-score is 0.915 in experiment [8] and -0.681 in experiment [9]. In addition, the z-score in experiment [7] is -0.383; in experiment [10], 0.167 (inactive).
As for `C#CCCCON=C1C[C@@H](O)[C@@H](O)[C@@H]2[C@@H]3C(=O)N(C4CCCCC4)C(=O)[C@@H]3CC[C@@H]12`, the composite z-score in experiment [1] worked out at 0.16; in experiment [2] it was 0.256; in [3], 0.394; in experiment [4] it was 0.486; in [5], 0.513; in experiment [6], 0.0704. The figures for the composite z-score in experiment [8] and in experiment [9] were 0.363 and 0.329, respectively. Also, the results for the z-score in experiment [7] and in experiment [10] were -0.404 and -0.0138 (inactive), respectively.
On to `COC(=O)[C@@H]1CC[C@H](C)[C@@H](c2ccc(C)cc2)N1C(=O)c1ccc(C=NOC[C@H]2O[C@H](c3ccccc3)C=C[C@@H]2Oc2ccc(OC)cc2)cc1`, for which the composite z-score in experiment [1] was -0.585; in experiment [2], -0.274; in experiment [3], -0.0204; in [4], -0.324; in experiment [5], 0.222; in experiment [6], 0.174. Also, the results for the composite z-score in experiment [8] and in experiment [9] were 0.244 and 0.172, respectively. The z-score in [7] was -0.351; in experiment [10], 1.18 (inactive).
In the case of `COc1ccc(O[C@H]2C=C[C@@H](c3ccccc3)O[C@@H]2COC(=O)NCc2cccc3ccccc23)cc1`, the composite z-score was -0.816 in experiment [1]; -0.406 in [2]; -0.235 in [3]; -0.138 in experiment [4]; -0.0584 in experiment [5]; 0.353 in experiment [6]. Besides, the composite z-score was 0.0182 in experiment [8] and -0.317 in experiment [9]. Also, the figures for the z-score in [7] and in experiment [10] were 1.07 and 0.441 (inactive), respectively.
For `CCOC(=O)[C@H](Cc1ccccc1)NC(=O)CCC1CC(OC(=O)NCc2ccc3c(c2)OCO3)CC2(CCCC(COC(=O)NCCOC)O2)O1` (stereo not given in full), the composite z-score in experiment [1] was 0.431; in experiment [2], 1.14; in experiment [3] it was -0.341; in experiment [4], 0.69; in [5] it was 0.808; in experiment [6] it was 0.455. For the same compound, the composite z-score in [8] stood at 1.26; in [9], 0.581. Besides, the z-score is -0.599 in experiment [7] and 0.724 (inactive) in experiment [10].
Consider `CCN1C(=O)[C@H]2[C@@H]3C(=CC[C@H]2C1=O)C(=O)[C@H]1O[C@H]1[C@H]3O`, for which the composite z-score is 1.21 in experiment [1]; 0.491 in [2]; -0.204 in experiment [3]; 0.185 in experiment [4]; 1.21 in experiment [5]; 1.42 in [6]. Further, the composite z-score in experiment [8] was determined as 1.39; in experiment [9], 0.207. Also, the z-score in [7] is -0.923; in experiment [10] it was -0.415 (inactive).
Consider `COC(=O)[C@H](C)NC(=O)CCC1CC(OC(=O)NCc2cccc3ccccc23)CC2(CCCC(COC(=O)NCCC(C)C)O2)O1` (stereo not given in full), for which the composite z-score in [1] was 0.164; in experiment [2] it was 1.18; in [3] it was 0.287; in [4], -1.15; in [5] it was 0.295; in experiment [6], 0.803. Moreover, the composite z-score was determined as 0.36 in experiment [8] and 0.268 in experiment [9]. Moreover, the z-score in experiment [7] is 0.95; in [10], 0.652 (inactive).
Turning to `CCOC(=O)NN=C1C[C@@H](O)[C@@H](O)[C@@H]2[C@@H]3C(=O)N(C[C@@H]4CCCO4)C(=O)[C@@H]3CC[C@H]12`, the composite z-score in experiment [1] turned out to be 0.57; in experiment [2] it was 0.317; in experiment [3], 0.43; in [4], 0.835; in experiment [5] it was 0.308; in experiment [6] it was 0.342. Further, the composite z-score worked out at 0.293 in experiment [8] and 0.0337 in experiment [9]. For the same compound, the results for the z-score in [7] and in experiment [10] were -0.311 and 0.515 (inactive), respectively.

Source of the values: PubChem BioAssay.
